Most compounds without a hit are left out; they make up all but 12% or so of the library.
D1 allo mod – D1 dopamine receptor (human) allosteric modulation; HEK293 D1, CRE-luciferase, dopamine EC30 potentiation; actives deviate in either direction; AID 641; actives 5.9% (n = 58,000); B-score at 10 µM;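 active = luminescence count or its row- and column-corrected plate score outside the 99.7% band of the plate's sample wells, on either side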
PostGolgi ctrl – yeast control strain growth, post-Golgi counter-screen | AID 738 | actives 5% (n = 98,000) | efflux-deficient yeast background strain, growth absorbance A615, 16 h | inhibition, % at 10 µM
PostGolgi yeast – growth inhibition of a yeast mutant, post-Golgi transport screen. inhibition, % at 10 µM. AID 739. post-Golgi transport phenotypic cell assay. actives 0.9% (n = 98,000);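 also: yeast cells grown in 1536-well plates; yeast grown about 18 h at 30C before absorbance read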
DAT uptake mod – human DAT dopamine uptake with cocaine, either direction | LLC-PK1 hDAT cells, [14C]-dopamine uptake with cocaine IC80; actives deviate in either direction | actives 1.3% (n = 110,000) | Q01959 | B-score at 10 µM;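 active = Z score or B-score, a plate-position-corrected score, falls beyond the plate's 99.7% confidence bounds, in either direction; inactive = both scores lie inside the 99.7% bounds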;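 also: scored against the spread of the other compound wells on the same plate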
Target sequence (Q01959 whole entry, looked up): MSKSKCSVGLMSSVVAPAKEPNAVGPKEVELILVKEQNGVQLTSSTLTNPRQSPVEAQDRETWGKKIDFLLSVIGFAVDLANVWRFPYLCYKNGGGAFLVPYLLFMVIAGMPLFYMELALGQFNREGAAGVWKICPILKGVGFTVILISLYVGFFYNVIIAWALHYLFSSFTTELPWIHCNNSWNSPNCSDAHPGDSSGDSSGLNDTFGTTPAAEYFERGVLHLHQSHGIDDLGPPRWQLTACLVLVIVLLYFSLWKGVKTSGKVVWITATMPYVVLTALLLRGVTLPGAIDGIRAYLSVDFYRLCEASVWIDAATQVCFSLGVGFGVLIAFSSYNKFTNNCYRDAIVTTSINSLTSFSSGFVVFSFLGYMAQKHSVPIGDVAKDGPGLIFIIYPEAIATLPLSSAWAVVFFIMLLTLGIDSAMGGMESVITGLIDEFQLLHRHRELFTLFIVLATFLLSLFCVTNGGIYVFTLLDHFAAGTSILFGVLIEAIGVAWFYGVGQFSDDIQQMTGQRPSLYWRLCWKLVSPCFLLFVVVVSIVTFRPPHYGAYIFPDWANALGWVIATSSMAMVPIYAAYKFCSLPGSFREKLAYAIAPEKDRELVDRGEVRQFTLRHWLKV
Cav3 T inh – human Cav3.2 channel inhibition, primary screen | AID 449739 | B-score at 10 µM | O95180 | actives 4% (n = 100,000) | Cav3.2-expressing cells, Fluo-4 calcium fluorescence FDSS; active compounds read low;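 active = single-dose well whose peak fluorescence ratio is a statistical outlier from its plate by either plate-standardised score or position-corrected B-score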
PLAP activator – activates human placental alkaline phosphatase; actives 1.2% (n = 96,000); activation fold at 20 µM; AID 696; purified PLAP enzyme, luminescent substrate read-out; active compounds read high; in the data active = activation fold above about 2
D1 PAM confirm – confirmation of human D1 dopamine receptor allosteric modulators | shares compounds with D1 allo mod | HEK293 D1 CRE-luciferase, dopamine EC30 potentiation; active compounds read high | luminescence at 10 µM | actives 88% (n = 2,200);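 active = luminescence in either of two replicates above the same-plate mean plus 3 SD of the low-dose dopamine control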
D1 ag no DA – secondary test of D1 modulators: activity without dopamine. shares compounds with D1 allo mod. HEK293 D1 CRE-luciferase, luminescence, no dopamine; active compounds read high. luminescence at 10 µM. actives 0.8% (n = 1,900); in the data active = luminescence above about 3900
Isoprot counter – counter-screen for D1 modulators: isoproterenol response in HEK293 cells | shares compounds with D1 allo mod | HEK293 D1 CRE-luciferase, isoproterenol EC30 counter-screen | calls only at 10 µM | actives 63% (n = 2,200) | AID 647;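 active = luminescence in either replicate above plate mean of wells with a partly effective reference agonist dose plus 3 SD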;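 also: isoproterenol raises cAMP through native beta-adrenoceptor Gs so signal bypasses D1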
Active calls of the source: *; i = inactive; nt = not tested or not shown; + = active, no number. Rule as the data show it, unless noted: active = inhibition above about 30%; inactive = the rest.

SMILES	D1 allo mod	PostGolgi ctrl	PostGolgi yeast	DAT uptake mod	Cav3 T inh	PLAP activator	D1 PAM confirm	D1 ag no DA	Isoprot counter
Cc1cccc(NC(=O)c2sc3nc4c(c(-c5cccs5)c3c2N)CN(C)CC4)c1	nt	5	10	0.33	0.69	1.7	nt	nt	nt
CCn1c(SCC(=O)Nc2nccs2)nnc1-c1ccccc1	-0.58	9	-5	0.99	0.46	1	nt	nt	nt
CCOC(=O)C1CCN(C(=O)C2CCN(S(=O)(=O)c3cc(Cl)ccc3Cl)CC2)CC1	-0.3	-9	2	-0.28	0.76	1.7	nt	nt	nt
CCOC(=O)C1(Cc2ccc(O)cc2)NC(c2ccco2)C2C(=O)N(c3ccccc3F)C(=O)C21 (stereo not drawn)	0.81	8	-2	-0.97	0.045	1.1	nt	nt	nt
CNC(=O)CN(C)S(=O)(=O)c1ccc(F)cc1	nt	-7	-6	1.1	0.58	0.9	nt	nt	nt
CC(=O)C(C)Oc1ccc2c3c(c(=O)oc2c1C)CCCC3 (stereo not drawn)	3.2*	6	17	nt	nt	1	9268*	1608	+
O=C1CC(c2ccccc2F)c2cc3c(cc2N1)CCC3 (stereo not drawn)	nt	30	4	nt	nt	0.9	nt	nt	nt
COC(=O)c1cc(Cc2ccc(N)c(C(=O)OC)c2)ccc1N	3*	22	-2	0.4	-1.5	1.2	7532*	nt	+
CC(C)CCSc1nc(N)c(C#N)cc1C#N	7.7*	19	-10	-0.53	-0.15	1.3	14056*	1652	+
c1ccc2c3c([nH]c2c1)-c1[nH]ncc1CC3	0.19	1	-3	1.2	1.3	1.4	nt	nt	nt
CN(C)CCCNc1cn[nH]c(=O)c1Cl	nt	6	18	-0.95	0.12	0.9	nt	nt	nt
COc1ccc(-c2csc(NC(C)=O)n2)cc1OC	6.1*	7	15	0.018	-0.32	1.1	10116*	1664	+
CC(C)Sc1nc2c(c(=O)n1C)SC(C)C2 (stereo not drawn)	3.4*	10	-7	-0.18	0.24	1.1	8852*	1524	i
C=C(C)c1cccc(C(C)(C)NC(=O)Nn2cnnc2)c1	6*	9	-8	0.18	-0.71	1.4	6208	1644	i
O=C(C1CCN(S(=O)(=O)c2cccc3cccnc23)CC1)N1CCn2c1nc1ccccc12	4.9*	6	-1	nt	nt	1.5	12004*	2024	+
COc1cc(OC)cc(C(C)=O)c1	8.5*	0	-6	-0.026	0.11	0.8	24876*	1768	+
COc1ccc(C2CC(c3cc(OC)ccc3OC)n3nnnc3N2)cc1 (stereo not drawn)	2.7*	0	5	2.7	0.025	0.9	9576*	1560	i
CCOC(=O)c1c(NC(=O)CN2CCCCC2)sc2c1CCN(C(=O)OCC)C2	3.7*	13	13	0.47	-2.8	1.5	7072*	nt	+
C[C@@H]1CC=C[C@H]2[C@H]1C(=O)N(Cc1ccccc1)[C@H]2c1ccc(/C=C/c2ccccc2)cc1F	nt	nt	nt	-1.3	-1.3	nt	nt	nt	nt
COc1cc(CC(=O)NCCc2ccc(S(N)(=O)=O)cc2)cc(OC)c1OC	nt	15	5	0.086	-0.7	1.1	nt	nt	nt
Cc1cccc(CCNS(=O)(=O)c2cnc[nH]2)c1	4.4*	4	-2	-0.76	0.45	1	5408	1484	i
N#Cc1cc2c(nc1SCc1cccnc1)CCCC2	9.6*	3	-1	0.53	-1.9	0.8	12820*	1552	+
Nc1c(NCCC2=CCCCC2)c(=O)[nH]c(=O)n1Cc1ccccc1	nt	7	0	nt	nt	1.3	nt	nt	nt
Cc1ccc(N2C(=O)C3ON(c4ccccc4)C(c4ccncc4)C3C2=O)c(C)c1 (stereo not drawn)	nt	10	20	-0.12	-0.99	1.4	nt	nt	nt
COc1cc2c(cc1OC)C(C(=O)NCCN1CCOCC1)C1c3ccccc3CCN1C2=O (stereo not drawn)	-0.15	20	4	0.97	0.067	1.3	nt	nt	nt
SMILES	D1 allo mod	PostGolgi ctrl	PostGolgi yeast	DAT uptake mod	Cav3 T inh	PLAP activator	D1 PAM confirm	D1 ag no DA	Isoprot counter
COc1cc(NC(=O)c2cc3cccc(OC)c3o2)cc(C(=O)Nc2cccc(C(F)(F)F)c2)c1	nt	nt	nt	0.37	-1.8	nt	nt	nt	nt
O=S1(=O)C=C(SCc2cccc(Cl)c2)Nc2ccccc21	nt	14	-7	nt	nt	1	nt	nt	nt
CC(=O)c1sc2nc(-c3cccs3)cc(C(F)(F)F)c2c1N	5.9*	5	3	-0.49	-1.4	1.1	12244*	1624	+
Cn1c(SCc2ccccc2F)nc2cccnc21	7.4*	13	11	-0.26	0.51	0.9	7412*	1864	+
O=C(CN1CCN(c2ccccn2)CC1)Nc1ccccc1	nt	3	-4	-0.78	0.94	1.3	nt	nt	nt
CCOC(=O)CSC1=NC(=O)CS1	-0.023	-2	2	-0.79	0.3	1.1	nt	nt	nt
CC(=O)N1CCN=C1SCc1cccc(C(F)(F)F)c1	4.9*	5	1	0.42	0.14	0.9	10200*	1640	+
CCOC(=O)c1oc2ccccc2c1NC(=O)C1CCCCC1	9.5*	3	3	0.024	-0.84	0.8	15764*	nt	+
CCOc1cc2[nH]c(=O)n(Cc3cccc(OC)c3)c(=O)c2cc1OCC	17*	8	-2	0.017	0.052	0.9	22168*	1776	+
CCOCCc1nnc(NC(=O)COC)s1	-0.18	-1	-7	-0.27	0.61	0.9	nt	nt	nt
O=C(Nn1nnnc1Nc1ccccc1)C12CC3CC(CC(C3)C1)C2	-0.45	12	22	-0.91	-2.3	1	nt	nt	nt
COc1cccc(NC2c3ccccc3C(=O)N2Cc2ccco2)c1 (stereo not drawn)	1.3	9	-4	-0.32	-2.4	1	nt	nt	nt
COc1ccc(N2CCN(S(=O)(=O)c3cccs3)CC2)cc1	5*	-8	1	-0.065	-1.2	0.9	9608*	1628	i
Cc1nc2cccc(C(=O)NC3CCCCC3)c2o1	14*	4	22	-0.1	0.45	0.7	19668*	nt	+
CN(C)C(CNC(=O)c1cccnc1Sc1ccccc1)c1ccco1 (stereo not drawn)	6.6*	-1	10	-0.016	-0.044	0.9	8824*	nt	+
Cc1cccc(-n2c(=O)[nH]c3c(C(N)=O)nc(CC(C)C)nc32)c1	11*	-10	-2	0.13	0.66	1.1	15452*	1444	+
CCOC(=O)c1[nH]c(CSc2nnc(-c3ccc(OC)cc3)o2)c(C(=O)OCC)c1C	4.8*	7	-8	-0.53	-2.4	1.4	13216*	1404	+

Source: PubChem (several laboratories)
